Test [1] is described as follows: A CellTox Green Cytotoxicity Assay to monitor cytotoxicity in HEK293 cells - 32 hour (AID 1224881). Also: nearly all actives have a fitted effect of over 40% in size. Also: potency is read from the fitted curve at half-maximal effect. An outline of the steps:
(§1)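 Fluorescence from a DNA-binding dye excluded by viable cells was measured repeatedly in the same HEK293 wells (600 cells/well) during continuous compound exposure at 37 C. Each assay gives one read point: 0, 8, 16, 24, 32 or 40 h.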

A short description of test [2]: A CellTox Green Cytotoxicity Assay to monitor cytotoxicity in HepG2 cells - 0 hour (AID 1224882). Also: nearly all actives have a fitted effect of over 35% in size. In a few lines: (§2)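 Real-time cytotoxicity: fluorescence of a cell-impermeant cyanine dye binding DNA of dead HepG2 cells, measured repeatedly (0–40 h) during compound exposure at 37 C. Cells seeded 600/well with reagent, dosed after 5 h.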
A short description of test [3]: A CellTox Green Cytotoxicity Assay to monitor cytotoxicity in HepG2 cells - 32 hour (AID 1224883). Also: nearly all actives have a fitted effect of over 50% in size. Also: potency is read from the fitted curve at half-maximal effect. An outline of the steps:
as §2

The nature of test [4]: A CellTox Green Cytotoxicity Assay to monitor cytotoxicity in HEK293 cells - 8 hour (AID 1224884). Also: nearly all actives have a fitted effect of over 35% in size. In a few lines: as §1
Test [5] is described as follows: qHTS RealTime-Glo MT Cell Viability Assay in HEK293 cells - 24 hour (AID 1224886). Also: top concentration of the series differs between compounds; nearly all actives have a fitted effect of over 50% in size. An outline of the steps: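 Viability tracked continuously by luminescence as live cells reduce a prosubstrate for NanoLuc; HEK293 cells preincubated 5 h, compound-treated at 37 C, and read at 0, 8, 16, 24, 32 and 40 h.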
The nature of test [6]: A CellTox Green Cytotoxicity Assay to monitor cytotoxicity in HEK293 cells - 16 hour (AID 1224888). Also: nearly all actives have a fitted effect of over 35% in size. An outline of the steps:
as §1

Test [7] can be described thus: qHTS RealTime-Glo MT Cell Viability Assay in HepG2 cells - 0 hour (AID 1224889). Also: nearly all actives have a fitted effect of over 50% in size. In a few lines:
(§3)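 Viability was tracked continuously by NanoLuc luminescence from prosubstrate reduced by living HepG2 cells, at successive time points over 40 h of compound exposure. Cells with reagent were preincubated 5 h at 37 °C before compound addition.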

Test [8] can be described thus: A CellTox Green Cytotoxicity Assay to monitor cytotoxicity in HepG2 cells - 8 hour (AID 1224890). Also: nearly all actives have a fitted effect of over 45% in size. In a few lines:
as §2

Test [9] in a line: qHTS RealTime-Glo MT Cell Viability Assay in HepG2 cells - 16 hour (AID 1224885). Also: nearly all actives have a fitted effect of over 50% in size. In a few lines:
as §3

Test [10] can be described thus: qHTS RealTime-Glo MT Cell Viability Assay in HEK293 cells - 8 hour (AID 1224887). An outline of the steps: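 Luminescence, which tracks viable cell number through reduction of the prosubstrate to a NanoLuc substrate, was read over continuous 37 C culture. Cells (600/well) were premixed with reagent and rested 5 h before 23 nL of compound in DMSO was pinned.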

A number with no mark means an inactive call. Inconclusive results are not listed. Activity calls are given as the source filed them. Calls follow the shape of the dose curve; as a rule, active = well fitted curve in the direction sought with a large enough effect in the repeat runs; inconclusive = weak or mixed curves; inactive = no such curve, though single readings can be large; an effect the other way counts as inactive or inconclusive.
% is scaled to controls: 0 for no effect and ±100 for the full control effect.

Regarding `NC(=O)COCCN1CCN(C(c2ccccc2)c2ccc(Cl)cc2)CC1` (centres undefined), the Potency entry in [1], in [2], in test [3], in test [4], in [5] and in test [6] was “inactive” throughout. For the same compound, the Potency result in [7] and in [8] was “inactive” in each case.
Turning to `NC(=O)c1ccc([N+](=O)[O-])cc1`, the Potency result in test [1], in test [3], in [4], in test [9], in test [5] and in test [10] was “inactive” throughout. The Potency result in test [6] and in test [7] was “inactive” each time.
Consider `CCN(Cc1ccncc1)C(=O)C(CO)c1ccccc1` (centres undefined), for which the Potency entry in test [1], in [2], in [3], in test [4], in test [10] and in [6] was “inactive” in each case. In addition, the Potency entry in test [7] and in [8] was “inactive” each time.
`O=Cc1cccc([N+](=O)[O-])c1`: the Potency result in test [1], in test [2], in test [3], in test [4], in test [5] and in test [6] was “inactive” in each case. For the same compound, the Potency entry in test [7] is “inactive”.
For `CC(C)(C)NCCNC(C)(C)C`, the Potency result in test [1], in test [3], in test [4], in test [9], in test [5] and in [10] was “inactive” in each case. Besides, the Potency result in test [6] and in test [7] was “inactive” throughout.
Take `Cc1cccn2c(=O)c(-c3nnn[nH]3)cnc12`: the Potency result in test [1] is “inactive”. The cytotoxicity in test [2] is 0.312% [at 15.8 µM]. The values for the cytotoxicity increase in [3], in test [4] and in test [8] were 2.82% [at 15.8 µM], 9.95% [at 15.8 µM] and 3.76% [at 15.8 µM], respectively. The activity change, negative = cytotoxicity in test [5] was 2.84% [at 15.8 µM]; in test [10], -0.563% [at 15.8 µM]; in test [7], -3.79% [at 15.8 µM]. The activity change in test [6] was 17.3% [at 15.8 µM, stronger effect = higher value].
Regarding `CC[N+](C)(C)c1cccc(O)c1`, the Potency entry in test [1], in test [2], in [3], in [4], in test [10] and in test [6] was “inactive” throughout. Besides, the Potency result in [7] and in test [8] was “inactive” each time.
Take `N#Cc1ccc(C2CCCc3cncn32)cc1` (centres undefined): the Potency result in test [1], in [2], in [3], in [4], in test [5] and in test [10] was “inactive” throughout. Further, the Potency entry in test [6], in [7] and in test [8] was “inactive” each time.
In the case of `O=C1CCCCCCCCCCCN1`, the Potency result in [1], in test [2], in test [3], in test [4], in test [5] and in test [10] was “inactive” throughout. For the same compound, the Potency result in [6], in [7] and in test [8] was “inactive” throughout.
Consider `O=C(O)COc1nn(Cc2ccccc2)c2ccccc12`, for which the Potency result in test [1], in test [2], in [3], in [4], in [5] and in test [10] was “inactive” throughout. The Potency entry in test [6], in test [7] and in test [8] was “inactive” each time.
For the compound `COC(=O)c1ccc(C)cc1C1=NC(C)(C(C)C)C(=O)N1` (centres undefined), the Potency result in test [1], in [2], in [3], in [4], in test [5] and in test [6] was “inactive” throughout. Also, the Potency entry in test [7] and in test [8] was “inactive” throughout.
As to `O=C(O)CCCc1ccccc1`, the Potency result in test [1], in [3], in test [4], in test [9], in test [5] and in test [10] was “inactive” each time. The Potency entry in test [6] and in test [7] was “inactive” throughout.
In the case of `COc1ccc2c(c1)c(CC(=O)OCC(=O)O)c(C)n2C(=O)c1ccc(Cl)cc1`, the Potency entry in [1], in test [3], in [4], in [9], in test [5] and in [10] was “inactive” in each case. The Potency result in test [6] and in [7] was “inactive” throughout.
For `NS(=O)(=O)c1cc(C(=O)O)cc(N2CCCC2)c1Oc1ccccc1`, the Potency entry in test [1], in test [2], in test [3], in test [4], in [5] and in test [6] was “inactive” each time. Moreover, the Potency entry in test [7] and in test [8] was “inactive” in each case.
As for `Nc1cc(=O)[nH]c(N)n1`, the Potency entry in [1], in test [2], in test [3], in test [4], in [5] and in test [10] was “inactive” throughout. The Potency entry in test [6], in test [7] and in test [8] was “inactive” throughout.
Turning to `CC(=O)OC/C=C(\C)CC/C=C(\C)CCC=C(C)C`, the Potency result in test [1], in [3], in [4], in test [9], in test [5] and in [10] was “inactive” in each case. The Potency result in [6], in test [7] and in test [8] was “inactive” each time.
Consider `CCCCC(CC)COC(=O)c1ccccc1O` (centres undefined), for which the Potency entry in test [1], in [3], in test [4], in [9], in test [5] and in [10] was “inactive” in each case. The Potency entry in [6], in test [7] and in [8] was “inactive” each time.
For the compound `O=C(c1ccccc1)C1CCCCC1`, the Potency in [1] is 24.5 µM (active); in test [3], 49 µM (active). In addition, the Potency entry in test [2], in test [4], in [5], in [6] and in [7] was “inactive” throughout.
As to `c1cnc(N2CCN(Cc3ccc4c(c3)OCO4)CC2)nc1`, the Potency entry in [1], in test [3], in [4], in [9], in [10] and in test [6] was “inactive” in each case. In addition, the Potency result in test [7] and in test [8] was “inactive” in each case.
As for `Oc1ccc(C2CNCCc3c2cc(O)c(O)c3Cl)cc1` (centres undefined), the Potency entry in [1], in [3], in [4], in [9], in test [5] and in [6] was “inactive” each time. The Potency result in test [7] and in [8] was “inactive” each time.
For `O=C(O)CN(CCOCCOCCN(CC(=O)O)CC(=O)O)CC(=O)O`, the cytotoxicity increase was 6.54% [at 0.29 µM] in test [1], -22.8% [at 0.29 µM] in test [3], 1.88% [at 0.29 µM] in [4] and -22.5% [at 0.29 µM] in test [8]. Besides, the activity change, negative = cytotoxic in test [9] is 0.683% [at 0.29 µM]. In addition, the activity change, negative = cytotoxicity in test [5] is -2.79% [at 0.29 µM]; in test [10], 1.96% [at 0.29 µM]; in test [7], -0.153% [at 0.29 µM]. The activity change in test [6] is 1.33% [at 0.29 µM, stronger effect = higher value].

These data come from PubChem BioAssay (Tox21).
